Target: Glucose transporter (Leishmania mexicana) (UniProt O61059)
Experiment: ST_JUDE_LEISH: Cytotoxicity at 2uM final concentration against transgenic Leishmania Mexicana promastigotes LmGT2 that are glucose transport deficient and complemented with the L. Mexicana glucose transporter 2. Activity is measured by DNA content using SYBR green in vitro
Assay type: functional

| SMILES | inhibition |
| --- | --- |
| O=C(NCCN1CCCCC1)c1ccc(Nc2nccc(Nc3ccc(Oc4ccccc4)cc3)n2)cc1 | 16.6% |
| CCOc1ccc(C(=O)N2CCOC(CCN3CCC(c4ccccc4)CC3)(c3ccc(Cl)c(Cl)c3)C2)cc1 (stereo not given) | 4.6% |
| CN(C)CCN(Cc1ccc(-c2ccc(CNCCc3ccccc3)cc2)nc1)C(=O)CCC1CCCC1 | 6.39% |
| O=C(Nc1cccc(-c2ccc(-c3nc4cc(C(F)(F)F)ccc4[nH]3)cc2)c1)c1ccoc1 | 0.98% |
| O=c1cc(NCCCNCc2cccc(OC(F)(F)C(F)F)c2)[nH]c2ccccc12 | 5.78% |
| Cc1cnc(NCC2CCCCC2)nc1N[C@@H](CC(C)C)C(=O)Nc1ccccc1 | 0.65% |
| Oc1ccc(CCNc2nc(NCCCOc3cc(CN4CCCCC4)ccc3F)nc(N3CCNCC3)n2)cc1 | 5.14% |
| Nc1c(Cl)cc(C(O)CNCCCCCOCCc2ccc3occc3c2)cc1Cl (stereo not given) | 1.96% |
| O=C(Nc1cccc(C(F)(F)F)c1)c1ccc(S(=O)(=O)NCC2CCCN(CC3CCCCC3)C2)cc1 (stereo not given) | -0.91% |
| CC(=O)Nc1cccc(/C=C/C(=O)N2CCC(N3CCCCC3)CC2)c1 | 5.39% |
| N#Cc1ccc(NC(=O)c2ccc(C(=O)NCCCCN3CCC(c4ccc5c(c4OCCOC4CCCCO4)CCCC5)CC3)cc2)cc1 (stereo not given) | 0.27% |
| COc1ccc(CNC(=O)c2cnc3c(O)cccc3c2Nc2cccc(NC(=O)c3ccc(Cl)c(Cl)c3)c2)cc1 | 76.6% |
| COc1cc2c(cc1OC)C(c1ccc(Br)cc1)CN(C)CC2 (stereo not given) | 4.35% |
| CN(c1ccc(NC(=O)Nc2cccc(Cl)c2)cc1)c1ccnc(N)n1 | -0.01% |
| CCOC(=O)NCC(=O)Nc1cccc(-c2cccc(-c3nc4cccc(C)c4[nH]3)c2)c1 | 1.12% |
